# Assay results from the supplement of paper PMC11417369.
# The full ranking holds about 25,000 sequences; the median of “ln(normalized median fluorescence intensity)” is about 7.1, and the highest 2% start at about 10. Shown is part of a subset that was picked to be rich in the highest values.
# Tested on: PfSIP2 AP2 domain 1 (GST-tagged)
# Assay: gcPBM binding intensity (ln(normalized median fluorescence intensity)); higher = stronger DNA binding
# In short: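 For binding intensity, the highest Masliner-normalised natural-log median intensity across replicate spots of either probe orientation was taken. Protein bound to the array was stained with Alexa488 anti-GST antibody and scanned at 488 nm. The protein, GST-tagged P. falciparum DNA-binding domains from E. coli at about 25 μg on average, had been applied for 1 h to an Agilent 4 × 180k array of primer-extended double-stranded 36-bp intergenic genomic probes and negative controls.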
row,Sequence,gcPBM binding intensity (ln)
1,GTTCTAATATATTGCACACGTAAAAATATAGGTAAT [CACACA_site886],7.42
2,TATATATTAAAAATAGTGCAAAATAATATATATATA [GTGCAC_site9716],8.84
3,TTTTTTTTTTTTTGTTGTACCCATCATATATACATA [XGTACX_site4342],7.11
4,ATATAAATTTTTTATGAACACACAAATACAGACACT [CACACA_site8848],7.37
5,ATATAATAACATAACACACACATGTATTTATAGGTG [CACACA_site359],6.97
6,AACATACCCATATACACACACACATAAATACAGATA [CACACA_site4744],7.3
7,AAATATAATAATATATGTACATATATATATATATAT [XGTACX_site6980],9.73
8,GATTGATTATATGTGTGTACTTATATGTTAAAAAAA [XGTACX_site4784],7.29
9,TATATAACATATAACACACATACTTAGTATTACATA [CACACA_site3099],7
10,GAAGTTAGTGTTGACTGTACATATATATGTATATAT [XGTACX_site7243],7.21
11,GTGTATTTTCTGCGCACACACATGCAAAAAGAAATA [CACACA_site1148],8.26
12,TATGTGTGCAAAAACTGTACACATTAAAGGTATATA [XGTACX_site7627],7.54
13,GCAAGGTCCACACTGGTGCATTAAAAATAAAATATA [GTGCAC_site9956],10.4
14,ACTGCGTTTTTACACGCGCACTGCAATGAACAATAT,8.05
15,TATTTCAAAATATGGGTGCAGTTCTTCATGATATAT [GTGCAC_site9658],10.7
16,TAAATCAAAATAATTTAACACACAATTTTAATACTG [CACACA_site8744],6.67
17,TATTTTATCATTTGCACACGCACACCCACATAAAAA [CACACA_site354],8.03
18,AAATAAAGAATATAAATACACACTTAAATATATATT [CACACA_site4007],6.73
19,CTTATAAGAATACTAGTGCACATAATTTAACGAAAA,10.6
20,GATGTTTCTATTTTAGTGCATTTTAAATAAATAAAT,9.4

row,Sequence,gcPBM binding intensity (ln)
1,TTGTTGTATTATTTATGTACATATGTATATGTATAT [XGTACX_site1315],7.17
2,GTGTTGGGAAAAGGCATGCACTTTTTTTTTTTTTTT,9.34
3,ATAAAAAGGAGACACACACACACACGCATATTTATA [CACACA_site6551],7.08
4,AATGACTACATAATAGTGCAATATTAAAGAAAATTA,8.55
5,TTATCATATCATGGAAGTACAAATAAAATATATAAC [XGTACX_site1608],7.24
6,TGAACTCACGAGCACACACACACATATATATATATA [CACACA_site8248],9.18
7,AAAAAAAAAAAAAGAACACACACAGTGCACATTCGG [CACACA_site8163],10.6
8,AAAAATAAAAGGTGTGCACACAAAAATATATATATA [CACACA_site8507],8.89
9,ATTTTTTTGGTAATTTGTACATAATATATACATAAT [XGTACX_site3742],7.21
10,TATTTTTAACAGTGCACACATAACTTAATTATATGT [CACACA_site2194],10.6
11,TATGTTTTTACGTGTGTGCACTTTGTAGAGATAAGT,10.7
12,TGATTCTAACTTATGGTGCAACATTATGGACACCGT,10.7
13,TGATTCTGTCATGGTGCACACCAGAACCATTATAAA [CACACA_site1965],11.9
14,ACTAATAACAAAAGCTTGCACTTTTTTTTTCCTAAT,7.82
15,GATTCATCTAAACACCGTACATATTATATATATATA [XGTACX_site6030],9.22
16,GCACATTTTTTTATCACACATATAATTACAATATAA [CACACA_site5585],7.74
17,AATATTTCTCATTTTGTGCACTGAAAAATGTAATAT,10.2
18,TTTGTAGTTTGCACATGTACACATTTCAAAATAAAG [XGTACX_site7568],7.49
19,CGAAATCATATGTACACACACATATATATATATATA [CACACA_site2151],9.32
20,AATATTAAACAAAATAAATATATAAAAAATAAATAA [GTGCAC_negctrl_site93],6.79

row,Sequence,gcPBM binding intensity (ln)
1,ATTTTTTTTTTTTTTTGTACGAATAATATGTATGAA [XGTACX_site5318],7.12
2,AATTTATTTTTAAAAAGTACATACTTAAGAAAACGA [XGTACX_site3660],7.59
3,GTAATAAGAATTATAGTGCAATGTAATACATTTATA,7.97
4,CATTATAAAAAATAAAAAAGAAATAATTGTATATGC [CACACA_negctrl_site478],7
5,AAATGTTGAAATGATACACACATATATATATATATA [CACACA_site2517],9.59
6,TACAAAATATATATGACACACATAAAAAAAAGTATA [CACACA_site1373],6.96
7,AAAACAATAATATACTGTACATATATATAATAACAT [XGTACX_site6188],7.13
8,TATTTGTTTGAATTTTTTTTTTTTTTTTTTTATGTG [CACACA_negctrl_site966],6.78
9,TAATAAAAAAAGTGCACACACATAATATTTATATAT [CACACA_site7548],10.7
10,GTATATAATATTAGTGCACACACAAAAATGTACTAA [CACACA_site8112],10.9
11,AGGTGCTTAATATATACACACATACAGATATATATA [CACACA_site5552],7.6
12,ACAAATATGAGAAATTGTACATATAATAAAATAGTA [XGTACX_site2573],6.93
13,TTCTGTATACGGTGTGCACACAATTAAAAAAAAAAA [CACACA_site1416],9.47
14,ATGTAAGTTGTGCATTCACACACATATATATATATA [CACACA_site9086],9.26
15,GAATTATAAATTATAGTGCATAAAATTATGGCATAA [GTGCAC_site9938],8.52
16,TATTGTATATAATAAACACACAATATTAAAAATATA [CACACA_site1057],6.8
17,AAAATAAAAAGAAAAAGAAAAAAGGGGGGGTAGGGG [CACACA_negctrl_site1048],7.86
18,CATTTTATTTTCTTTGTGCACAAAAATATTTTTTCT,8.78
19,AGGATAAAAGTTATGGTGCATTAACCTATTTAAATA,10.2
20,TTTTGTTTTTTCAATGTGCACTTAGGATGTTTTTAT [GTGCAC_site9565],10.6
